{"source": "PubChem BioAssay (NCATS)", "note": "Inconclusive results are not listed. The source made the active and inactive calls. Calls come from the whole dose curve; as a rule, active = well fitted activation curve with a large enough effect; inconclusive = small, poorly fitted or top-dose-only effect, or effect the other way; inactive = flat fitted curve, though single readings scatter.", "data": [{"assay": "qHTS Assay for Identification of Small Molecule Agonists for Thrombopoietin (TPO) Signaling Pathway (AID 917)", "conditions": "TPO signaling pathway reporter cells, agonist qHTS; series mostly up to 38.5 µM", "protocol": "NIH Molecular Libraries Screening Centers Network [MLSCN]\nNIH Chemical Genomics Center [NCGC]\nThe thrombopoietin (TPO) signaling pathway was assayed in murine Ba/F3 cells stably transfected with the human TPO receptor and a luciferase reporter gene controlled by the Glycoprotein IIb promoter (provided by Axxam). BaF3 cells are an IL-3-dependent pro B cell line that upon TPO stimulation, undergo cell division and induce the megakaryocyte marker, Glycoprotein IIb. The assay was screened at the EC50 of TPO (26 pM) to identify activators of the pathway.\nNCGC Assay Protocol Summary:\nCells were maintained at 37 C and 5% CO2in RPMI with 10% fetal bovine serum, 0.5 ng/mL murine IL-3, 100U/ml penicillin and 100 ug/ml streptomycin. Prior to plating, cells were incubated overnight in medium without IL-3. Cells were plated at 250 cells/5uL/well into white solid 1536-well plates, 23 nL of compounds were delivered by a pin tool, and 1 uL of TPO (26 pM final concentration in IL-3 deficient medium) was added. Following 24 hrs of incubation at 37 C and 5% CO2, 4 uL of Steadylite detector mix (PerkinElmer) was added, the plates incubated at room temperature for 10 min and luminescence was measured for 10 s and 2X binning by a ViewLux detector (Perkin Elmer).", "values": [{"molecule": "Clc1cccc(N2CCNCC2)c1", "outcome": "inactive"}, {"molecule": "O=c1[nH]c2ccccc2n1CCCN1CCC(n2c(=O)[nH]c3cc(Cl)ccc32)CC1", "outcome": "inactive"}, {"molecule": "CCn1cc(C(=O)O)c(=O)c2ccc(C)nc21", "outcome": "inactive"}, {"molecule": "Cc1cccc(C)c1NC1=NCCCS1", "outcome": "inactive"}, {"molecule": "Cc1ccc(S(=O)(=O)N[C@@H](CCCCN)C(=O)CCl)cc1", "outcome": "inactive"}, {"molecule": "Cc1ncc(CNC(=O)N(CCCl)N=O)c(N)n1", "outcome": "inactive"}, {"molecule": "NCC(CC(=O)O)c1ccc(Cl)cc1", "note": "(stereo unspecified)", "outcome": "inactive"}, {"molecule": "NN=C(N)N", "outcome": "inactive"}, {"molecule": "N[C@@H]1C[C@H]1c1ccccc1", "outcome": "inactive"}, {"molecule": "Nc1ccncc1", "outcome": "inactive"}, {"molecule": "CCCN1CCC[C@@H]2Cc3nc(N)ncc3C[C@H]21", "outcome": "inactive"}, {"molecule": "COc1ccccc1N1CCNCC1", "outcome": "inactive"}, {"molecule": "CCCC(C)(COC(N)=O)COC(=O)NC(C)C", "note": "(stereo unspecified)", "outcome": "inactive"}, {"molecule": "CC(=O)[C@H]1CC[C@H]2[C@@H]3CC[C@H]4C[C@H](O)CC[C@]4(C)[C@H]3C(=O)C[C@]12C", "outcome": "inactive"}, {"molecule": "NCC1(CC(=O)O)CCCCC1", "outcome": "inactive"}, {"molecule": "CCCN1CCC[C@@H]2Cc3[nH]ncc3C[C@H]21", "outcome": "inactive"}]}]}
